# According to the OligoGym collection:
# Molecular target: CEACAM7
# Test: pooled miR-30 sensor sort-seq; sequence = guide strand
# Details: shRNA
# Further: reference of the scale not given here.
row,Sequence,sensor-assay potency score (higher = more potent)
1,AAGATTTTCTTTTATAACGTGT,0.163
2,TTGTCTCTCGACCGTTGTGTGC,-1.35
3,AACTTGCTTGTACTGACTCATA,-1.59
4,TATCCTATAATTCGATAGTTGG,-0.535
5,TAGAATTGTCTGGTTACTTCTT,-0.107
6,TTGACTTATATTTTTTACATAT,-1.26
7,ATATCTTTGTTCTCCACCGGAT,-0.501
8,TTCTTTTATAACGTGTAGGGTA,-0.399
9,TATTGTCTCTCGACCGTTGTGT,0.904
10,TCGATAGTTGGCATGCACCCTT,-0.656
11,TATCTTTGTTCTCCACCGGATT,-1.29
12,TATAATTCGATAGTTGGCATGC,-0.121
13,TAGAGGTCTAACTCTAACAGGG,-0.585

# Molecular target: CELA2A
# Test: as above
# Details: shRNA
row,Sequence,sensor-assay potency score (higher = more potent)
1,TAGTAGTTGCAGCCGAGGCGAG,-1.3
2,ATACTGGTTTTCACGCTGCTGC,-1.06
3,TCTTAGAGACACTGACTGCCAG,-0.61
4,ATGTAATTGGAGACCCGCGTGA,-0.77
5,TTGCAGCTGGAGATCACGCCAT,-0.881
6,TGTGGTAGTAGTTGCAGCCGAG,-0.0375
7,TTATATTATTTTCCTTCTGTGA,-1.25
8,TTGTGGTAGTAGTTGCAGCCGA,-0.632
9,TTGGTTGGAGTTCCAGTCCTTG,-0.732
10,AATCTTAGAGACACTGACTGCC,0.508
11,TTCTTCACCGCCAACCACCCTA,-0.855
12,TACCACTTGCCATTGGAGCTGT,0.0148

# Molecular target: CENPE
# Test: as above
# Details: shRNA
row,Sequence,sensor-assay potency score (higher = more potent)
1,TTAGTTGCATCTCTTGATCTTT,0.409
2,TTCTTGAGTATCTATATTCATG,-0.957
3,TTGAGAGTCTATGTATTCCTGT,0.505
4,TTTATCAATAGTTTCTTGGTGC,0.371
5,TTGTCTTGTATCTCTTTCCTCA,0.236
6,TAGCTCTTGATGTAACATGAGG,-1.24
7,TATTTCACACATTTTCTCCTGA,0.76
8,TAACACTCTCTAACATTTGTTG,0.0489
9,TTGTGTGGTAGGATTAACCTGG,0.117
10,TTTTGATTTATCTAAATCCTTT,-0.683
11,TTGGAGTTCATTTTTCTCCTGT,0.691
12,TTTATTTTTGTAACATAGCTTA,-0.197
13,TTTTGTAGCACTGATTTCCTTT,-0.158
14,TGTAGTATCTGAGTCAACCTTA,0.878
15,TTTGTCAATAGTTTCCTGCTGC,0.514
